Compound activity as filed in PubChem BioAssay.
Bim-Bfl-1 = disrupts Bim binding to human Bfl-1; Q16548; Bead-based flow cytometry, Bim-Bfl-1 binding inhibition; inhibition, % at 10 µM; actives 0.12% (n = 190,000); AID 1008;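 further: 0% = wells without compound plus tracer and 100% = blocker peptide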
PKD1 kinase inh = blocks activity of human protein kinase D1; Q15139; PKD1 kinase fluorescence polarization assay; inhibition, % (concentration not given with the values); actives 0.056% (n = 200,000); in the data active means inhibition above about 50%
Bim-Bcl-2 = human Bim-Bcl-2 interaction inhibition | P10415 | Bead-based flow cytometry, Bim peptide-Bcl-2 binding | inhibition, % at 10 µM | actives 0.06% (n = 190,000) | AID 950; in the data active means inhibition above about 40%;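 further: 0% = no compound wells with probe peptide and 100% = reference peptide inhibitor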
Bcl-W Bim block = disrupts Bim peptide binding to human Bcl-W; AID 952; bead-based flow cytometry; inhibition, % at 10 µM; actives 0.02% (n = 190,000); Q92843;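 further: 0% = bound tracer without compound and 100% = peptide blocker; higher means less fluorescent Bim peptide bound to Bcl-W beads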
Target sequence (Q92843 whole entry, looked up): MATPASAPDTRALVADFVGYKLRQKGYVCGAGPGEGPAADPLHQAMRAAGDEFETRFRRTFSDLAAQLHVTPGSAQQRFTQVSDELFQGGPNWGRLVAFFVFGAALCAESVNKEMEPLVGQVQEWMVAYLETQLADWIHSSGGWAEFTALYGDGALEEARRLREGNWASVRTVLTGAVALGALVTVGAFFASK
Bcl-XL Bim block = disrupts Bim peptide binding to human Bcl-XL | Q07817 | bead flow cytometry, fluorescence | inhibition, % at 10 µM | actives 0.04% (n = 190,000) | AID 1007
Target sequence (Q07817 whole entry, looked up): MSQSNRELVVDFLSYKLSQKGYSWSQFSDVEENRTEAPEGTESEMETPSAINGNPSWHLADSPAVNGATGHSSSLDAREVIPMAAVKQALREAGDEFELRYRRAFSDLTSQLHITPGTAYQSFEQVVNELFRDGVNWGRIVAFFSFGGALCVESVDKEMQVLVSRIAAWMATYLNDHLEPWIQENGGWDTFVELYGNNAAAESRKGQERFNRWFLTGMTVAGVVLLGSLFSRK
Bcl-B Bim block = disrupts Bim peptide binding to human Bcl-B. bead-based flow cytometry. actives 0.073% (n = 190,000). AID 951. inhibition, % at 10 µM;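 further: 0% = tracer peptide without compound and 100% = reference inhibitor peptide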
Target sequence (Q9HD36 whole entry, looked up): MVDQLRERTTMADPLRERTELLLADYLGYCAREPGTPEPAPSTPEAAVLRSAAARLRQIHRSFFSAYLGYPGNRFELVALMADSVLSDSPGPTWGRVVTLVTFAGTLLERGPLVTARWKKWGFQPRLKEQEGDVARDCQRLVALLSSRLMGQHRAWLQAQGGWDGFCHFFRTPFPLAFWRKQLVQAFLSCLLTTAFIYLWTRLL
* hit, by the source's call. Only some compounds are listed: those with a hit (about 0.24% of all), similar ones and a draw of the others. Unless noted, no stated cut-off is given here; in the data, active means inhibition above about 40%.

SMILES | Bim-Bfl-1 | PKD1 kinase inh | Bim-Bcl-2 | Bcl-W Bim block | Bcl-XL Bim block | Bcl-B Bim block
CNc1ccc(Br)cc(C(=O)/C=C/c2ccc(OC)cc2OC)c1=O | 41.0* | -1.9 | 25.0 | 27.0 | 28.0 | 3.0
CCCN(CCC)S(=O)(=O)c1ccc(NS(=O)(=O)c2ccc(F)cc2)cc1 | -2.0 | -4.0 | -1.0 | -1.0 | -1.0 | 0.0
O=C(COc1ccccc1Br)NCc1ccccn1 | 44.0* | 2.2 | 71.0* | 5.0 | 10.0 | 75.0*
CC(C)(C)NC(=O)CCN(/N=C/c1ccc([N+](=O)[O-])o1)C1=NS(=O)(=O)c2ccccc21 | 19.0 | -1.8 | 22.0 | 36.0 | 53.0* | 27.0
O=C(Nc1ccc(N2CCOCC2)cc1)Nc1ccc2nc(-c3ccco3)c(-c3ccco3)nc2c1 | 29.0 | -6.4 | 5.0 | 14.0 | 6.0 | 0.0
O=C(C1CC1)N1CCN(C(c2ccccc2)c2ccccc2)CC1 | -10.0 | 1.3 | -4.0 | 4.0 | -3.0 | -2.0
CN=C(NC1CCCCC1)c1ccc(Cl)cc1 | 49.0* | -1.7 | 13.0 | 24.0 | 1.0 | -26.0
Cc1cc(C)c(S(=O)(=O)/N=C2/C=C(SCC(=O)O)C(=O)c3ccccc32)cc1C | 56.0* | -7.3 | 12.0 | 18.0 | 0.0 | -12.0
COC(=O)c1cc(OC)c(OC)cc1NC(=O)Nc1cccc(C(C)=O)c1 | 62.0* | -3.6 | 85.0* | 3.0 | 10.0 | 77.0*
CC(=O)c1cnc(N(C)C)s1 | 3.0 | -6.0 | 7.0 | 2.0 | 0.0 | 3.0
CC1Cc2ccccc2N1C(=O)c1ccc(N2CCCC2)c([N+](=O)[O-])c1 (stereo unspecified) | 14.0 | -1.0 | 56.0* | 13.0 | 8.0 | 72.0*
Nc1c(C(=O)NCc2ccco2)sc2nc3c(cc12)C(=O)CCC3 | 48.0* | 1.6 | 20.0 | 42.0* | 16.0 | 6.0
Cn1c(SCC(=O)Nc2cccc(S(=O)(=O)NC3=NCCCCC3)c2)nnc1-c1ccccc1 | -3.0 | -4.6 | -6.0 | -2.0 | -1.0 | 0.0
CCOc1ccc(CNc2ccc(N3CCCC3)cc2)cc1 | 42.0* | -7.0 | 13.0 | 28.0 | 6.0 | -12.0
COC(=O)Cc1ccc(NC(=S)N2CCN(c3cccc(O)c3)CC2)cc1 | 2.0 | -1.0 | 18.0 | 11.0 | 12.0 | 50.0*
CCCn1nnnc1SCC(=O)N1CCN(C(=O)c2ccco2)CC1 | -15.0 | -0.3 | -7.0 | 0.0 | -8.0 | -5.0
CN(CC(=O)O/N=C(\N)c1ccc([N+](=O)[O-])cc1)S(=O)(=O)c1ccccc1 | 6.0 | 1.5 | 38.0 | 12.0 | 18.0 | 72.0*
O=C(NC(=S)NCc1ccccc1)c1ccc2c(c1)OCO2 | 5.0 | -10.3 | 4.0 | 1.0 | -1.0 | 4.0
O=C(Nc1ccc2nc(-c3ccco3)c(-c3ccco3)nc2c1)NC1CC1 | 50.0* | -2.6 | 37.0 | 35.0 | 20.0 | 14.0
O=C(NCCCN1CCN(CCCNC(=O)c2cc([N+](=O)[O-])ccc2Cl)CC1)c1cc([N+](=O)[O-])ccc1Cl | 2.0 | -5.0 | 10.0 | 13.0 | 13.0 | 78.0*
COc1ccc(/C=N/NC(=O)c2cccc(NC(=O)c3ccccc3Cl)c2)cc1OC | -2.0 | -5.0 | 0.0 | 0.0 | -5.0 | -2.0
COc1cc(CNc2ccc(N3CCCC3)cc2)cc(Cl)c1OC | 48.0* | -2.3 | 15.0 | 19.0 | -2.0 | -15.0
O=C(COc1ccccc1)Nc1ccc2c(c1)Cc1cc(NC(=O)COc3ccccc3)ccc1-2 | 91.0* | -2.0 | 104.0* | 110.0* | 103.0* | 107.0*
CCC(C)NC(=O)c1cc(Sc2nnc(C)s2)nc2ccccc12 (stereo unspecified) | -13.0 | 6.6 | -6.0 | -5.0 | -4.0 | -7.0
Cc1ccc(C(C(=O)NC2CCCC2)N(Cc2ccco2)C(=O)CCC(=O)Nc2cc(C)on2)cc1 (stereo unspecified) | 1.0 | 6.4 | -1.0 | -3.0 | -3.0 | 0.0
SMILES | Bim-Bfl-1 | PKD1 kinase inh | Bim-Bcl-2 | Bcl-W Bim block | Bcl-XL Bim block | Bcl-B Bim block
OCCC1CN(Cc2cccn2-c2ncccn2)CCN1C1CCCC1 (stereo unspecified) | -5.0 | -2.8 | -5.0 | -7.0 | -7.0 | -14.0
Cc1ccc(SCc2c(-c3ccccc3)nn(C)c2Cl)cc1 | 0.0 | 3.3 | 3.0 | 1.0 | 4.0 | 2.0
COC(=O)c1ccc(/C=N/NC(=O)CC(=O)NCc2cccnc2)cc1 | 32.0 | -3.0 | 54.0* | 5.0 | 3.0 | 51.0*
O=C(NC1CCCCC1)Sc1ccc(Cl)cc1 | -10.0 | -9.6 | -3.0 | -3.0 | -5.0 | -4.0
CCOC(=O)C1(Cc2ccccc2C)CCCN(Cc2ccc(NC(C)=O)cc2)C1 (stereo unspecified) | 0.0 | -11.3 | -5.0 | -4.0 | -1.0 | -6.0
CC(/C=C/C(=O)c1ccc(C)cc1)=C\c1ccccc1 | 47.0* | 0.9 | 33.0 | 27.0 | 48.0* | 23.0
Cc1cccc(-c2cnn(-c3cccc([N+](=O)[O-])c3)c2N)c1 | -4.0 | 2.4 | -1.0 | 0.0 | 0.0 | -4.0
CSc1ccccc1C(=O)NCc1ccc(F)cc1 | -3.0 | 73.7* | 0.0 | -1.0 | -5.0 | -2.0
O=C(Cn1cncc1-c1ccc([N+](=O)[O-])cc1)Nc1ccccc1F | 42.0* | 0.6 | 34.0 | 14.0 | 15.0 | 25.0
CNc1ccc(Br)cc(C(=O)/C=C/c2cccc(OC)c2)c1=O | 27.0 | -5.3 | 32.0 | 9.0 | 8.0 | -19.0
COc1ccc(OC)c(N=c2ssnc2Cl)c1 | 41.0* | -4.4 | 5.0 | 7.0 | 0.0 | -15.0
Cc1cc([N+](=O)[O-])c(C)cc1-c1ccc(/C=N/NC(=O)c2cccnc2)o1 | 11.0 | -5.3 | 3.0 | -4.0 | 1.0 | 7.0
CCO[C@H]1OC(C(=O)N2CCCCCCC2)=C[C@@H](C)[C@@H]1CCCO | -4.0 | 9.6 | -4.0 | -1.0 | -5.0 | -6.0
CC1=NN(C(=O)c2ccc(Cn3ccc([N+](=O)[O-])n3)cc2)C(O)(C(F)(F)F)C1 (stereo unspecified) | -1.0 | -9.4 | -4.0 | -5.0 | -7.0 | -6.0
Cc1nn(CC(=O)NCc2cccc3ccccc23)c(=O)c2ccccc12 | 0.0 | -11.6 | 1.0 | -3.0 | 0.0 | -3.0
CCNc1ccc2noc3c2c1C(=O)c1ccccc1-3 | 2.0 | 40.8 | 1.0 | 0.0 | 0.0 | 0.0
Cc1ccc(CNC(=O)COC(=O)c2ccc(Cl)c(N)c2)cc1 | -16.0 | 5.9 | -6.0 | -2.0 | -3.0 | -5.0
COC(=O)c1c(C(=O)OC)c(-c2cccc(Cl)c2)n2c1CS(=O)C2 (stereo unspecified) | -5.0 | -2.8 | -4.0 | -6.0 | -6.0 | -8.0
CCOc1ncccc1C(=O)OC(C)C(=O)Nc1ccc(CC)cc1 (stereo unspecified) | 18.0 | 5.6 | 50.0* | 0.0 | 1.0 | 55.0*
Cc1cc(NC(=O)CCCC(=O)NCc2ccccc2)no1 | 27.0 | 2.0 | 51.0* | 0.0 | 1.0 | 43.0*
Cc1ccc(CNC(=O)CCCC(=O)Nc2cc(C)on2)cc1 | -7.0 | -2.5 | -3.0 | -4.0 | -4.0 | -8.0
Cc1ccc(Sc2c(C#N)c(-c3ccccc3)nn2C)cc1 | 47.0* | -10.8 | 78.0* | 10.0 | 8.0 | 68.0*
O=C(NC1=NCCS1)NC12CC3CC(CC(C3)C1)C2 | 60.0* | -7.0 | 84.0* | 15.0 | 18.0 | 84.0*
